Percent Effect data for 10 molecules are collected here from ChEMBL document CHEMBL3988442, “University of Dundee, Small-Polar-MMV Screening Library” (2021).

What all share (parameters): scale not given: direction of the effect not stated beside the values
The target of assay [1] is Protein translocase subunit SecA (Escherichia coli (strain K12)) (UniProt P10408). Kind of assay: Assay to Identify E. coli SecA ATPase Inhibitors. Conditions: 30 µM. It is filed as functional.
For assay [2], the target named is T1, Ubiquitin-activating enzyme e1, putative (Leishmania donovani (strain BPK282A1)) (UniProt E9BSI1).
T1 sequence (whole entry): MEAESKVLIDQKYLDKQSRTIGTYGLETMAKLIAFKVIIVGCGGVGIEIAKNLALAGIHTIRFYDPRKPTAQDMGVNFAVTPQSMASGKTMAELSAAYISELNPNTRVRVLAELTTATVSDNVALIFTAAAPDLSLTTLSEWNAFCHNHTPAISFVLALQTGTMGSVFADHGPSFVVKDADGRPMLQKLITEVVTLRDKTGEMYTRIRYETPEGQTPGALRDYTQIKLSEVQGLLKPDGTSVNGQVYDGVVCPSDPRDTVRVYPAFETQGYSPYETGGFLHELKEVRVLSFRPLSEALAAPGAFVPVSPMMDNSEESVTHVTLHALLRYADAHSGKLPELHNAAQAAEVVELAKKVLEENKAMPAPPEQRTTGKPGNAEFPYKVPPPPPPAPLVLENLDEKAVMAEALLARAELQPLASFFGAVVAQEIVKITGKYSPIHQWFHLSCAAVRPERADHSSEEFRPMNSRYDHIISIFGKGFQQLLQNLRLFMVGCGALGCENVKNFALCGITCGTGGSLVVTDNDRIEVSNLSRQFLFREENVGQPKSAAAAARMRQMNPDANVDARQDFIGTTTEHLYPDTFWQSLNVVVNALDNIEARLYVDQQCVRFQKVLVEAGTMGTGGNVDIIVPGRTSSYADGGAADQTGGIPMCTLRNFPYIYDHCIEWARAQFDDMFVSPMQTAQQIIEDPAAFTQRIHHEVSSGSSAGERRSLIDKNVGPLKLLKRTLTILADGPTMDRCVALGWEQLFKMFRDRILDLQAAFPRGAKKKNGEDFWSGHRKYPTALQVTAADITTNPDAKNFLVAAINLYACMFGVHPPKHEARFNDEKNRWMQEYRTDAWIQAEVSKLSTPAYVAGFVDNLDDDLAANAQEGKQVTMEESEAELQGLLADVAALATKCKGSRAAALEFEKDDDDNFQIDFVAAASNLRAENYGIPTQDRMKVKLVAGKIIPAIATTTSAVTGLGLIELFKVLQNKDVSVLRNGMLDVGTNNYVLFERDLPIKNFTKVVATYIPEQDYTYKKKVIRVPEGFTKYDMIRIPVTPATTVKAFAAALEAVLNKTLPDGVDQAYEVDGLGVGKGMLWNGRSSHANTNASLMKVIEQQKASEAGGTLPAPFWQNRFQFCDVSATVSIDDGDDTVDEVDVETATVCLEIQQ
Put plainly: Leishmania donovani Ubiquitin Activating Enzyme (LdE1). It is filed as functional. Conditions: 30 µM.

Assay [3] deals with AMP-activated protein kinase, AMPK (Homo sapiens) (UniProt P54646+O43741+P54619+Q9UGJ0+Q9Y478+Q13131+Q9UGI9). Kind of assay: AMP-dependent Kinase enzyme assay. An in vitro enzyme assay that detects ADP turnover that is directly proportional to AMPK activity. This uses naive AMPK that is activated during the assay with MK-8722. As to conditions: 30 µM. It is filed as functional.

Assay [4] concerns the target Sialic acid-binding Ig-like lectin 9 (Homo sapiens) (UniProt Q9Y336). Kind of assay: Hs-Siglec9 ALPHAscreen SOP 20170721. Conditions: 10 µM.
In assay [5] the test system is Trypanosoma cruzi. Put plainly: Trypanosoma cruzi phosphomannomutase and mannose-1-phosphate guanylyltransferase assay. As to conditions: 10 µM. The format is functional.
In assay [6] the target is T2, Arginase-2, mitochondrial (Homo sapiens) (UniProt P78540).
T2 sequence (whole entry): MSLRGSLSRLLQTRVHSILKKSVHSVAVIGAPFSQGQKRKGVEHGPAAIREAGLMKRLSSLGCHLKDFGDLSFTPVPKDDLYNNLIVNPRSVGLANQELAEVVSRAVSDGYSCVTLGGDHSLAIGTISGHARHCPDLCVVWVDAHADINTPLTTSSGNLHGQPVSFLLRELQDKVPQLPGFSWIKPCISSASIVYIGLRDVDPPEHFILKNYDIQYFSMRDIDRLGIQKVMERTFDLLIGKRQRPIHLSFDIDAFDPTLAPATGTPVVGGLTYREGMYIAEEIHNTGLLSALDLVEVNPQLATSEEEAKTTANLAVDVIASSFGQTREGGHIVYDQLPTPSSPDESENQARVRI
Kind of assay: in vitro enzyme assay to detect the production of urea directly proportional to the activity of Arginase II. Further: in the data most compounds retested in dose-response had high values. It is filed as functional. Conditions: 33.3 µM.

The target of assay [7] is T3, Proteasome subunit beta (Trypanosoma cruzi) (UniProt O96673).
T3 sequence (whole entry): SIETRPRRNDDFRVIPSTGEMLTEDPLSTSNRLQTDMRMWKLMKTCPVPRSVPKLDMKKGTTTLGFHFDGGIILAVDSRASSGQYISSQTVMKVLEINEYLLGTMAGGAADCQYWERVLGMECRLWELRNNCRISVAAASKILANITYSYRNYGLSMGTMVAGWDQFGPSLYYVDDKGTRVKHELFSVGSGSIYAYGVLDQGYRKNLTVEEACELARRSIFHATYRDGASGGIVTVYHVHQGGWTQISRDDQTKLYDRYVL
Put plainly: Trypanosoma cruzi proteasome chymotrypsin-like activity (TcProtChymo) assay. Further: in the data most compounds retested in dose-response had high values. It is filed as functional. Conditions: 9.37 µM.

For assay [8], the species on record is Homo sapiens. Kind of assay: To identify inhibition of the IFN signalling (Jak-Stat) pathway via expression of an eGFP reporter gene under the control of an IFN-stimulated response element (ISRE) containing MxA promoter. The format is functional. Conditions: 30 µM.
Assay [9] concerns the target T4, Tyrosyl-tRNA synthetase, putative (Trypanosoma cruzi (strain CL Brener)) (UniProt Q4DSP6).
T4 sequence (whole entry): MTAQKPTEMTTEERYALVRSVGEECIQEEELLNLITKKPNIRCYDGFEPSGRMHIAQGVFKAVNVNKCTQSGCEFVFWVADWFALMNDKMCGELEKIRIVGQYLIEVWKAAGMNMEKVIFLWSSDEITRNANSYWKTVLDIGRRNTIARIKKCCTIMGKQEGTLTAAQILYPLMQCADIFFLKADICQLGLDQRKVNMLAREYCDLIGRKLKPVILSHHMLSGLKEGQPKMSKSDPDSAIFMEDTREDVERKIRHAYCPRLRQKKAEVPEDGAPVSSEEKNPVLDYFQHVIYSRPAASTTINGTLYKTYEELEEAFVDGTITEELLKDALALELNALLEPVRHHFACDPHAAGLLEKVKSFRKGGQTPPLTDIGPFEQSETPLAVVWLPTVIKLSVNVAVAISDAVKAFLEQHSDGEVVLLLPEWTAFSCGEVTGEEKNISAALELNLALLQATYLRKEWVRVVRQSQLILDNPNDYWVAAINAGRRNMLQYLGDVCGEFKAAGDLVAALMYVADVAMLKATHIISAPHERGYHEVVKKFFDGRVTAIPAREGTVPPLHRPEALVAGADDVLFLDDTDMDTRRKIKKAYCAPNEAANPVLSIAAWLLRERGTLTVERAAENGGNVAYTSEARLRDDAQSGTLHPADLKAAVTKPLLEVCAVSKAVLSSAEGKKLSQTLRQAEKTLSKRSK
Kind of assay: Trypanosoma cruzi tyrosyl tRNA synthetase (TcYRS) _High Tyrosine SOP. Further: in the data most compounds retested in dose-response had high values. As to conditions: 30 µM. It is filed as functional.

In assay [10] the target is T4, Tyrosyl-tRNA synthetase, putative (Trypanosoma cruzi (strain CL Brener)). Put plainly: Trypanosoma cruzi tyrosyl tRNA synthetase (TcYRS) SOP. The format is functional. Conditions: 30 µM.
Assay [11] addresses Chromo domain-containing protein 1 (Saccharomyces cerevisiae (strain ATCC 204508 / S288c) (Baker's yeast)) (UniProt P32657). Put plainly: ScCHD-1 Enzyme Inhibition Assay. Further: in the data most compounds retested in dose-response had high values. The format is functional. Conditions: 30 µM.

Each structure is given as a SMILES string. For some assays here: Results with a measured potency or affinity are listed apart.

Sequence of Protein translocase subunit SecA (Escherichia coli (strain K12)) (P10408 whole entry): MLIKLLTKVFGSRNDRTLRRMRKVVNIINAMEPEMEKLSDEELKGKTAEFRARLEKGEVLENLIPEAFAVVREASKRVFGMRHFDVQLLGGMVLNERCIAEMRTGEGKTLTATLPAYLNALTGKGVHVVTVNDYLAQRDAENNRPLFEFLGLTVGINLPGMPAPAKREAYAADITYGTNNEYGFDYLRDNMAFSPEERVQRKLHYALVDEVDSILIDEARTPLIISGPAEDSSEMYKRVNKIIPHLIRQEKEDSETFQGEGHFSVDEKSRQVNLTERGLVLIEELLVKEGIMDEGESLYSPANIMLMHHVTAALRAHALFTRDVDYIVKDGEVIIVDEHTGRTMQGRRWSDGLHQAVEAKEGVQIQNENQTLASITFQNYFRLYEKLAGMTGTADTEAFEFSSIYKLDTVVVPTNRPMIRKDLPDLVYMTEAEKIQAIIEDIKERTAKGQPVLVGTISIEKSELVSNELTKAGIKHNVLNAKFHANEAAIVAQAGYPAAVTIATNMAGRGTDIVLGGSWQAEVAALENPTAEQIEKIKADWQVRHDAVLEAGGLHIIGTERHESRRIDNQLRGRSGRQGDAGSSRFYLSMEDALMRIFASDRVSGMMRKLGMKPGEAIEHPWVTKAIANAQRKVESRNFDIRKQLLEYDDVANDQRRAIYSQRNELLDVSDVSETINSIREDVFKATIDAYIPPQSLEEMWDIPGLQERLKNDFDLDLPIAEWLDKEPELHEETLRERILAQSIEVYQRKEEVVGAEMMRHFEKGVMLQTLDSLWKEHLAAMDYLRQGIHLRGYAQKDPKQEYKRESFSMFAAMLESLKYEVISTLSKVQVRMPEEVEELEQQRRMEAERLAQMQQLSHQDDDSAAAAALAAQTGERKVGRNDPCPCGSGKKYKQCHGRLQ
Sequence of Chromo domain-containing protein 1 (Saccharomyces cerevisiae (strain ATCC 204508 / S288c) (Baker's yeast)) (P32657 whole entry, the tested form may be a part): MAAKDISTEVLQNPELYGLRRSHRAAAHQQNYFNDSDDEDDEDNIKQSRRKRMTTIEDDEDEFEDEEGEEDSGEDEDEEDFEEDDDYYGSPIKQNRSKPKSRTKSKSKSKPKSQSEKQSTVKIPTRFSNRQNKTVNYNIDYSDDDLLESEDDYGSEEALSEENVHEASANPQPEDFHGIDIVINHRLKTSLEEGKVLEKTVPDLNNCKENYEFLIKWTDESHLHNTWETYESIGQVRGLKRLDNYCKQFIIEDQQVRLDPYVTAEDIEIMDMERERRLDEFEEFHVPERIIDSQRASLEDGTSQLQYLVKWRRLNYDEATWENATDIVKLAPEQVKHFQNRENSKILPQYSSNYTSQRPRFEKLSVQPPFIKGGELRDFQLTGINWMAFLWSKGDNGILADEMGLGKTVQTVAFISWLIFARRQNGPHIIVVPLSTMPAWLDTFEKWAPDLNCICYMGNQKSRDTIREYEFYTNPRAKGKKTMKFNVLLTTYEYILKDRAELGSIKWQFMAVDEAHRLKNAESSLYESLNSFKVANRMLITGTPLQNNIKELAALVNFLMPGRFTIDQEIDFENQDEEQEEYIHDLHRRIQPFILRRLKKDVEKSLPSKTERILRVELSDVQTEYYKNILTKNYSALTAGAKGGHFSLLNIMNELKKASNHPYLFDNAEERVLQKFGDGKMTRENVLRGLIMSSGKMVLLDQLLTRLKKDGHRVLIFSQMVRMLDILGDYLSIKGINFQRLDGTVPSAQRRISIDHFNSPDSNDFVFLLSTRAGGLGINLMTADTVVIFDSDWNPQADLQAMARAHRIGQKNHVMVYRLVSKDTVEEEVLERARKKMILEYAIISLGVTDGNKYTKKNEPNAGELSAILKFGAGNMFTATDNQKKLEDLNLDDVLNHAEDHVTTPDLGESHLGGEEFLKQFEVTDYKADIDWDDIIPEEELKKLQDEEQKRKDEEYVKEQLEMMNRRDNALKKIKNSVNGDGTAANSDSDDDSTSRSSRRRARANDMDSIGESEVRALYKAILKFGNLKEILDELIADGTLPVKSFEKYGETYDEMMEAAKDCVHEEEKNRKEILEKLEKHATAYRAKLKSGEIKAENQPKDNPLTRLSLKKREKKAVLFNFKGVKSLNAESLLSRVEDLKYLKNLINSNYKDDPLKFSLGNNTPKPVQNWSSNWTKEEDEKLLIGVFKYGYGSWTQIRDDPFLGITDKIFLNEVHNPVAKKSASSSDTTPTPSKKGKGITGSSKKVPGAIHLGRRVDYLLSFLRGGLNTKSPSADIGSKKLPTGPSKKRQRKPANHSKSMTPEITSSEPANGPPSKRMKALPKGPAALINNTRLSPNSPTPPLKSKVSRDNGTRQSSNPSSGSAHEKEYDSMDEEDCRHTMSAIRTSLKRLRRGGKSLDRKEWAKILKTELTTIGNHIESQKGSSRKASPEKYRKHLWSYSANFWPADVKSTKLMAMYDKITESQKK
Sequence of Sialic acid-binding Ig-like lectin 9 (Homo sapiens) (Q9Y336 whole entry): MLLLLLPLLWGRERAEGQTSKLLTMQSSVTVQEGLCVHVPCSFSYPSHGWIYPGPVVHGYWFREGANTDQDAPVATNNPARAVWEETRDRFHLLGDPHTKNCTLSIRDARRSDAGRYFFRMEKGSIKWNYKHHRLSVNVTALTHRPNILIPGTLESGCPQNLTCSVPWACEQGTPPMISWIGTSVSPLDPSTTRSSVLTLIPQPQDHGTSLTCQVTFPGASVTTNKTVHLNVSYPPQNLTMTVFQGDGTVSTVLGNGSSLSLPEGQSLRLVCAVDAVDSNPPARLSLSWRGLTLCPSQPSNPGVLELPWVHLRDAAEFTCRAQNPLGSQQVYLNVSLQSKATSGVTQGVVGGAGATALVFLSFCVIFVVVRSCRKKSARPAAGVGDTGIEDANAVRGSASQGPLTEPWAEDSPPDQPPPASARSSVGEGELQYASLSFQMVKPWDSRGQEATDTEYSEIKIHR

Turning to `COC(=O)c1cc(C(=O)N2CCOCC2(C)C)n(-c2ccccc2)n1`, the Percent Effect is -2.65% in assay [1]; 7.89% in assay [2]; 4.52% in [3]; 4.64% in assay [4]; 6.2% in assay [5]; -6.13% in [6]. The Percent Effect in assay [7] is 0%; in assay [8] it was -3.57%; in assay [9], 4.41%; in assay [10], 17.1%; in assay [11], -9.02%.
For the molecule `COc1ccc(-c2nnc(SCC(=O)NCC(C)C)[nH]2)c(OC)c1`, the Percent Effect is -5.51% in assay [1]; 18.4% in [2]; 1.07% in assay [3]; -1.8% in [4]; 4.97% in assay [5]; 4.73% in assay [6]. Further, the Percent Effect was 15.8% in assay [7]; 12.1% in assay [8]; 3.19% in [9]; 18.2% in [10]; -1.07% in [11].
On to `CC(C)C(=O)N1CCN(C(=O)c2cscn2)[C@H]2CS(=O)(=O)C[C@H]21`, for which the Percent Effect in [1] was -2.31%; in assay [2], 15.3%; in [3], -5.83%; in assay [4], 5.33%; in assay [5], 2.04%; in assay [6], 4.42%. In addition, the Percent Effect is 13.9% in [7]; -3.92% in assay [8]; 3.16% in assay [9]; 12.8% in assay [10]; -0.218% in [11].
For the molecule `CN(C)CC1CN(c2cnc3ccccc3n2)CCO1` (stereo not given), the Percent Effect in assay [1] was -0.138%; in assay [2], 22.8%; in assay [3] it was -4.08%; in assay [4] it was -7.06%; in assay [5], 3.49%; in [6] it was 6.84%. The Percent Effect in [7] was 12.7%; in assay [8], 19.6%; in assay [9], 7.39%; in assay [10] it was 26.6%; in assay [11], -5.98%.
As for `c1ccc(Cn2cc(CNC3CCc4ncnn4C3)cn2)cc1` (stereo not given), the Percent Effect was -3.66% in assay [1]; 6.33% in [2]; -0.419% in assay [3]; 1.15% in assay [4]; 0.923% in [5]; -3.66% in [6]. The Percent Effect was 5.66% in assay [7]; 4.51% in assay [8]; 3.12% in assay [9]; 10.1% in assay [10]; -19.2% in assay [11].
For `COc1cccc(CN(C)S(=O)(=O)N2CCOCC2)c1`, the Percent Effect was -1.1% in [1]; 13.2% in assay [2]; 1.96% in assay [3]; -0.478% in assay [4]; 2.63% in assay [5]; -10.7% in assay [6]. For the same molecule, the Percent Effect in assay [7] is 22.1%; in [8], 23.5%; in assay [9], 5.32%; in [10], 18.2%; in assay [11], -6.9%.
On to `O=C(CCc1ccc(Cl)s1)N1CCCC(n2cncn2)C1` (stereo not given), for which the Percent Effect in assay [1] was -2.21%; in [2], -2.53%; in assay [3], 3.52%; in [4] it was 6.43%; in assay [5], -0.0944%; in [6], 5.32%. In addition, the Percent Effect in assay [7] is -3.36%; in assay [8] it was -2.4%; in assay [9], 0.493%; in assay [10], -1.27%; in [11] it was 0.688%.
For the molecule `Cc1nn(C)c2sc(C(=O)N3CCCC(n4ccnc4C)C3)cc12` (stereo not given), the Percent Effect in assay [1] was -3.87%; in assay [2], 7.89%; in assay [3] it was 3.55%; in assay [4], 2.66%; in assay [5] it was 2.82%; in assay [6] it was -5.92%. In addition, the Percent Effect is 8.92% in assay [7]; 24.3% in assay [8]; 4.25% in assay [9]; 5.2% in [10]; -4.45% in [11].
Regarding `CC(=O)NC(C)(C)C(=O)Nc1ncc(Cc2ccc(C)c(F)c2)s1`, the Percent Effect in assay [1] is -2.79%; in [2], 13.9%; in assay [3], 1.18%; in [4], 3.12%; in assay [5] it was 8.51%; in assay [6], -2.37%. The Percent Effect was 13.2% in assay [7]; 28.2% in assay [8]; 5.21% in assay [9]; 17.7% in assay [10]; -33.1% in assay [11].
For `Cc1cc(C)n(CC2CCCN2C(=O)Cc2c(C)noc2C)n1` (stereo not given), the Percent Effect in [1] is -7.56%; in assay [2], 8.11%; in assay [3] it was -14.7%; in assay [4] it was 23.5%; in assay [5], 2.92%; in assay [6] it was -9.62%. Moreover, the Percent Effect is 9.37% in assay [7]; 15.8% in assay [8]; 4.43% in [9]; 13.6% in assay [10]; -11.4% in [11].
